The results in this text go back to PubChem BioAssay (EPA / NIEHS).

Molecules are shown by their SMILES. Records with an inconclusive call do not appear. Calls of active or inactive are those of the source. How the source made its calls: active means hit-call score of the fitted dose curve at least 0.9, where 1 is the maximum; inconclusive means response in the unintended direction; inactive means score below 0.9.

Assay [1] concerns the target rat Peripheral-type Benzodiazepine Receptor (PBR), Tspo (gene 24230) (UniProt P16257). Put plainly: NVS_MP_rPBR: NovaScreen (NVS) Membrane Protein Assay for rat Peripheral-type Benzodiazepine Receptor (PBR) (AID 2283335). The essentials:
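Rat kidney membranes; radioligand binding with displacement, filter-based scintillation counting, 1 h incubation. Primary screen in duplicate at 25 uM, actives followed in concentration series; loss of binding vs DMSO.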

Assay [2] concerns the target bovine Estrogen Receptor (ER), ESR1 (gene 407238) (UniProt P49884). The assay is described as follows: NVS_NR_bER: NovaScreen (NVS) Nuclear Receptor Binding Assay for bovine Estrogen Receptor (ER) (AID 2283345).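 Further: actives lower the bound radioligand count which means they displace the ER ligand.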 The essentials:
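Displacement of a radioligand from estrogen receptor in bovine uterine membrane preparations; scintillation signal taken at 18 hours, DMSO as baseline. Single-concentration duplicates (25 uM) preceded concentration-response follow-up of actives.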

The target of assay [3] is Estrogen receptor (Homo sapiens) (UniProt P03372). Put plainly: NVS_NR_hER: NovaScreen (NVS) Nuclear Receptor Binding Assay for human Estrogen Receptor (ER) (AID 2283348). The procedure, abridged: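 Cell-free radioligand binding with protein extracted from MCF7 cells; scintillation counting 18 hours after dosing. Loss of signal versus DMSO baseline read as displacement; primary single-concentration screen at 25 uM in duplicate, actives retested in concentration series.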

Assay [4] has as its target T1, Estrogen receptor (Homo sapiens) + Estrogen receptor beta (Homo sapiens) (UniProt P03372+Q92731). The assay is described as follows: OT_ER_ERaERb_0480: Odyssey Thera (OT) 8-hour HEK293T Protein-Complementation Assay for Estrogen Receptor-alpha/-beta Heterodimer (AID 2283352). The procedure, abridged:
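Increase in mean fluorescence intensity, measured by laser scanning plate cytometry, reported ER-alpha/ER-beta LBD complementation in HEK293T cells after 8 h chemical exposure. DMSO served as baseline; basal signal is low, punctate and cytoplasmic.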

For assay [5], the target named is T1, Estrogen receptor (Homo sapiens) + Estrogen receptor beta (Homo sapiens). The assay is described as follows: OT_ER_ERaERb_1440: Odyssey Thera (OT) 24-hour HEK293T Protein-Complementation Assay for Estrogen Receptor-alpha/-beta Homodimer (AID 2283356).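 Further: heteromer of ER alpha and ER beta binding domains; hits raise reporter fluorescence and both agonists and antagonists give an increase.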 The procedure, abridged:
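Heterodimerisation of ERα (aa 310-547) and ERβ (aa 263-489) ligand binding domains was tracked as fluorescence gain in stably transfected HEK293T cells following 24 h dosing, normalised to DMSO controls.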

The target in assay [6] is Estrogen receptor beta (Homo sapiens) (UniProt Q92731). The assay is described as follows: OT_ER_ERbERb_0480: Odyssey Thera (OT) 8-hour HEK293T Protein-Complementation Assay for Estrogen Receptor-beta/-beta Homodimer (AID 2283357).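 Further: active means signal gain over DMSO baseline.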 The essentials: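 Readout: increase in mean fluorescence intensity (nucleus for agonists; nucleus plus cytoplasm for antagonists) relative to DMSO, from a reporter-fragment complementation of human ER-beta LBD homodimer in HEK293T cells dosed 8 hours.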

Assay [7] addresses human Peripheral-type Benzodiazepine Receptor (PBR), TSPO (gene 706) (UniProt P30536). The assay is described as follows: NVS_MP_hPBR: NovaScreen (NVS) Membrane Protein Assay for human Peripheral-type Benzodiazepine Receptor (PBR) (AID 2283331).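 Further: hits reduce radioligand binding relative to DMSO baseline.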 The essentials: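 Human colonic cell membranes were incubated with test chemical for 1 hour; radioligand binding was measured by filter-based scintillation counting. Primary screen ran in duplicate at 25 uM, with actives followed in concentration series; loss of signal versus DMSO baseline.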

The target of assay [8] is human Androgen Receptor (AR), AR (gene 367) (UniProt P10275). The assay is described as follows: NVS_NR_hAR: NovaScreen (NVS) Nuclear Receptor Binding Assay for human Androgen Receptor (AR) (AID 2283332). The essentials: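 Actives from a duplicate 25 uM single-point screen went on to concentration series. Read-out after 20 h was scintillation counting of displaced radioligand in LnCAP extract, with DMSO as baseline.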

For assay [9], the target named is chimpanzee Androgen Receptor (AR), AR (gene 747460) (UniProt O97775). The assay is described as follows: NVS_NR_cAR: NovaScreen (NVS) Nuclear Receptor Binding Assay for chimpanzee Androgen Receptor (AR) (AID 2283346).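 Further: radioligand displacement from AR measured by scintillation counting in a cell-free assay.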 The procedure, abridged:
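Cell-free radioligand displacement using receptor protein extracted from Sf9/Sf21 cells; bound radioligand measured by scintillation counting 72 hours after chemical dosing. Loss of signal versus DMSO baseline indicates binding; primary screen single-concentration in duplicate at 25 uM, actives followed in concentration series.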

Assay [10] has as its target Androgen Receptor/SRC-1 Co-activator, AR (gene 367) (UniProt P10275). Put plainly: OT_AR_ARSRC1_0960: Odyssey Thera (OT) 16-hour HEK293T Protein-Complementation Assay for Androgen Receptor/SRC-1 Co-activator (AID 2283353).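 Further: actives raise the signal above DMSO so potency reflects increased AR and SRC-1 complex.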 The procedure, abridged: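 HEK293T cells stably expressing AR and SRC-1 fused to Venus YFP fragments, imaged 16 h after dosing. Nuclear/cytoplasmic fluorescence ratio at 488 nm from at least 400 cells per image; gain of signal relative to DMSO.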

Assay [11] has the same target. The assay is described as follows: OT_AR_ARSRC1_0480: Odyssey Thera (OT) 8-hour HEK293T Protein-Complementation Assay for Androgen Receptor/SRC-1 Co-activator (AID 2283354).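 Further: hits raise the complementation signal above DMSO so AC50 marks enhancers.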 The procedure, abridged:
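HEK293T cells stably expressing AR and SRC-1 fused to split Venus YFP fragments via (Gly4Ser)2 linkers were read 8 h after compound dosing. Complementation was imaged at 488 and 635nm, and nuclear/cytoplasmic fluorescence ratio (488nm) was taken over ≥400 cells; gain-of-signal versus DMSO.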

The target in assay [12] is Retinoic acid receptor alpha (Homo sapiens) (UniProt P10276). Put plainly: NVS_NR_hRAR_Antagonist: NovaScreen (NVS) Nuclear Receptor Binding Assay for human Retinoic Acid Alpha Receptor Antagonism (RAR) (AID 2283358). The essentials:
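Cell-free TR-FRET binding assay on extracted receptor protein, run in antagonist mode; signal read 2 hours after chemical dosing. Loss of signal was fitted relative to DMSO baseline. Screened at 25 uM in duplicate, actives followed up in concentration series.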

Assay [13] deals with human Peroxisome Proliferator-activated Receptor alpha (PPARa), PPARA (gene 5465) (UniProt Q07869). The assay is described as follows: NVS_NR_hPPARa: NovaScreen (NVS) Nuclear Receptor Binding Assay for human Peroxisome Proliferator-activated Receptor alpha (PPARa) (AID 2283359).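 Further: activity means loss of TR-FRET signal versus DMSO baseline.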 The essentials: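 Cell-free binding assay with extracted human protein, read by TR-FRET 1 h after chemical dosing. Loss of signal relative to DMSO baseline indicates binding. Primary screen used duplicate single concentration (25 uM); actives followed up in concentration series.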

Another assay concerns the target PGR (gene 5241) (UniProt P06401). Put plainly: NVS_NR_hPR: NovaScreen (NVS) Nuclear Receptor Binding Assay for human Progestron Receptor (PR) (AID 2283360). The essentials:
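T47D-derived receptor preparation, cell-free, with tritiated or iodinated radioligand displacement measured by scintillation 18 h post-dosing. Single 25 uM duplicate screen, then concentration series; signal loss relative to DMSO.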

Chain of Estrogen receptor (Homo sapiens) (P03372 whole entry, looked up): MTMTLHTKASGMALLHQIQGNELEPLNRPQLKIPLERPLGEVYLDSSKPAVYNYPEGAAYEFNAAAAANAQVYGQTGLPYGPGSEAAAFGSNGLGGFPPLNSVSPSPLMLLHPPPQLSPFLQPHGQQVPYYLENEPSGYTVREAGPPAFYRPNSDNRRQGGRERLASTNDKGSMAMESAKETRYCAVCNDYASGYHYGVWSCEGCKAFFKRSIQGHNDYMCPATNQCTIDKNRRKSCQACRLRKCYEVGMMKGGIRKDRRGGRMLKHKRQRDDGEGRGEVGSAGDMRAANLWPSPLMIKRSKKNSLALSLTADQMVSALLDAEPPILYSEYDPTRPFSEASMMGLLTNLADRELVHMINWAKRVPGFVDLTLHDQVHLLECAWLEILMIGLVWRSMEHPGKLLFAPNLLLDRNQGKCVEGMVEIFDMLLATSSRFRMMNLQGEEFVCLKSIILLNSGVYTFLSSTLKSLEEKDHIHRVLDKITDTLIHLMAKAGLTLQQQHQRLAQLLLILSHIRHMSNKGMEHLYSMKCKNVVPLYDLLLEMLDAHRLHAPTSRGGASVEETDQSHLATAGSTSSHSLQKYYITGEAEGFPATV
T1 sequence (P03372 whole entry, looked up, the tested form may be a part): as the sequence (P03372 whole entry, looked up) above
T1 sequence (Q92731 whole entry, looked up, the tested form may be a part): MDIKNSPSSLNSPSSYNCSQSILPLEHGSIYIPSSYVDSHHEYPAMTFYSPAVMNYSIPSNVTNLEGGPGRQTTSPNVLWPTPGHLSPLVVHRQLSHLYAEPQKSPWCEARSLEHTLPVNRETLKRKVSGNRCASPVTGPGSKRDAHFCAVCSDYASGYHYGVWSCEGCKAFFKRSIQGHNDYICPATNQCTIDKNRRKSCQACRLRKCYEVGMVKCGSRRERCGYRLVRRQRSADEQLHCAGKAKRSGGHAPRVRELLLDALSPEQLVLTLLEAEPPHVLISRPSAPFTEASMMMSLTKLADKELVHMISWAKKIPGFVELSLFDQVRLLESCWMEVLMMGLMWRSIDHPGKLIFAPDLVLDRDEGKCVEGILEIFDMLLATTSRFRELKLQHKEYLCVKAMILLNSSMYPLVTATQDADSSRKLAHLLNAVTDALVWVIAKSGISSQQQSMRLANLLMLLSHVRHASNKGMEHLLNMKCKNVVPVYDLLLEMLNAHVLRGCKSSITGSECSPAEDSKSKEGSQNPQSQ
Chain of human Peripheral-type Benzodiazepine Receptor (PBR), TSPO (gene 706) (P30536 whole entry, looked up): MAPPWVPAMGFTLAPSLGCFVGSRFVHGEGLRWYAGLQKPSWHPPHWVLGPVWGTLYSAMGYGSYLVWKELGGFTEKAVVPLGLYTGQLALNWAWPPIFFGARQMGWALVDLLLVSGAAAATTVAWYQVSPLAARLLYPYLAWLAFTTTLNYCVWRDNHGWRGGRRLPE
Chain of Androgen Receptor/SRC-1 Co-activator, AR (gene 367) (P10275 whole entry, looked up, the tested form may be a part): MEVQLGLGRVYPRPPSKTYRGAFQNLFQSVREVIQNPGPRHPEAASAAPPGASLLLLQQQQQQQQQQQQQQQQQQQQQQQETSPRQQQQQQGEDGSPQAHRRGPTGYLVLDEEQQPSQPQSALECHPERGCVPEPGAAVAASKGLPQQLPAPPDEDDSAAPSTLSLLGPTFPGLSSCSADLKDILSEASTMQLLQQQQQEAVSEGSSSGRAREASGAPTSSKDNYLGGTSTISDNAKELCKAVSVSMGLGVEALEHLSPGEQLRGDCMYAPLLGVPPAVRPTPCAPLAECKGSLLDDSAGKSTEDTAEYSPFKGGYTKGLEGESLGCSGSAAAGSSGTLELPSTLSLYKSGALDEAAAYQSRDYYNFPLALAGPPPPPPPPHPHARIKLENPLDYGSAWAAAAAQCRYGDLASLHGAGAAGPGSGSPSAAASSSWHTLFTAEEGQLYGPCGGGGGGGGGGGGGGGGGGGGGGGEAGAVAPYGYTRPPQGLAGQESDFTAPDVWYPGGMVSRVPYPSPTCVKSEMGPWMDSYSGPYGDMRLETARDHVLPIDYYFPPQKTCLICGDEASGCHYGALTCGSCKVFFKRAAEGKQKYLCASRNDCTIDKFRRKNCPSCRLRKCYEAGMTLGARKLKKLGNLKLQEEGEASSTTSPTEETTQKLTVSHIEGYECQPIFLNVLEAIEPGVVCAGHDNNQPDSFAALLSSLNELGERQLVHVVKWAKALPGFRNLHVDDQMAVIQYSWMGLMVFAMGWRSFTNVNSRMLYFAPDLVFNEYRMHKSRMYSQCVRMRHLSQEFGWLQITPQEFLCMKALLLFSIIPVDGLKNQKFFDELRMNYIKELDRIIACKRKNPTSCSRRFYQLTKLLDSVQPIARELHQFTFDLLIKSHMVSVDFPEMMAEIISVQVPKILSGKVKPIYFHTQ
Chain of bovine Estrogen Receptor (ER), ESR1 (gene 407238) (P49884 whole entry, looked up): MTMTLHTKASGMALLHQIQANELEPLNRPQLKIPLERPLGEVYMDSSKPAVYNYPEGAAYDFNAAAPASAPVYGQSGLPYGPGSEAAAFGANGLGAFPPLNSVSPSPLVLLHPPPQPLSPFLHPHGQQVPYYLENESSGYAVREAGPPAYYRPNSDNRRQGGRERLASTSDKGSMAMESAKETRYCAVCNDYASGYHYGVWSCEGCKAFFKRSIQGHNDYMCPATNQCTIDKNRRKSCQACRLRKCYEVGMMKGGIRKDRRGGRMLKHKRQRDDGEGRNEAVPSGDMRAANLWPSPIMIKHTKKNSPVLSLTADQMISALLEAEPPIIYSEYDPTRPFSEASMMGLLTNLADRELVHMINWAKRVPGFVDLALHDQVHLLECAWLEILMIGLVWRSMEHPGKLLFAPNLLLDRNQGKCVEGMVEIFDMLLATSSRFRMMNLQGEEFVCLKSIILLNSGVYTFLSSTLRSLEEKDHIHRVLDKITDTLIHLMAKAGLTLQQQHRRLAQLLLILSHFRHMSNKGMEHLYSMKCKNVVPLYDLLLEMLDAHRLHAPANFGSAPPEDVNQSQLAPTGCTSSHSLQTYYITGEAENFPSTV
Chain of Estrogen receptor beta (Homo sapiens) (Q92731 whole entry, looked up, the tested form may be a part): as the sequence (Q92731 whole entry, looked up, the tested form may be a part) above
Chain of rat Peripheral-type Benzodiazepine Receptor (PBR), Tspo (gene 24230) (P16257 whole entry, looked up): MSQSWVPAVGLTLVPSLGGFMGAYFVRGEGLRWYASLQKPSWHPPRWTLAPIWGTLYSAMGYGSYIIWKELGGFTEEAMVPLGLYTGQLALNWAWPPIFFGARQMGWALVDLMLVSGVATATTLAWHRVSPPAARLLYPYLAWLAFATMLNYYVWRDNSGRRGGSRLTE
Chain of chimpanzee Androgen Receptor (AR), AR (gene 747460) (O97775 whole entry, looked up): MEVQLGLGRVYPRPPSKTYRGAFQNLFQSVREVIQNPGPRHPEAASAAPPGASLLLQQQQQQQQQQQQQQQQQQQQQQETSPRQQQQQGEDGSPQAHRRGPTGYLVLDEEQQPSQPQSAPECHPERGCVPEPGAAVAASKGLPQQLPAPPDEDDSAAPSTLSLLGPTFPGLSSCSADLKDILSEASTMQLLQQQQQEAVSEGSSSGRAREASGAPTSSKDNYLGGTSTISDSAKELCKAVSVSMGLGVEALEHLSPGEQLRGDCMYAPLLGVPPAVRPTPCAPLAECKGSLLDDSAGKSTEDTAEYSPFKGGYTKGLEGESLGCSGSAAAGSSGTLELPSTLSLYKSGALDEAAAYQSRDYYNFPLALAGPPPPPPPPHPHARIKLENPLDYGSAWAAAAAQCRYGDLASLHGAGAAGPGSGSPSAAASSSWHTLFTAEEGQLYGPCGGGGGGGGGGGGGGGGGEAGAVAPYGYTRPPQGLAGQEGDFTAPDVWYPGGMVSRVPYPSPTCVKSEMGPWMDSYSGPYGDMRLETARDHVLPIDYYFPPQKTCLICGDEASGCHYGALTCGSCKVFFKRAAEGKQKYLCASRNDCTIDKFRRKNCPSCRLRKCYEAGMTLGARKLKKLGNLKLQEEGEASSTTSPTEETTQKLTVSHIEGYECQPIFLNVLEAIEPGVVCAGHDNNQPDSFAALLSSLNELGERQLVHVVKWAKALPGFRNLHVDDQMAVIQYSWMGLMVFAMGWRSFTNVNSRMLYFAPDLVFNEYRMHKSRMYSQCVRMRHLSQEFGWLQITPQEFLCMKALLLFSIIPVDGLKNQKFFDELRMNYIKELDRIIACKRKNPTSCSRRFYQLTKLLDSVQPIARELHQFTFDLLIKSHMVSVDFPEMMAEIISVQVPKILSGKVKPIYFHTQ

As for `CCc1cc(Cc2cc(CC)c(N)c(CC)c2)cc(CC)c1N`, the figures for the AC50 in assay [1], in assay [3] and in [5] were 6.66 µM (active), 0.0643 µM (active) and 12.4 µM (active), respectively. Also, the outcome in [2], in assay [4] and in assay [6] was inactive.

As for `CCOC(=O)C1CC(=O)C(=C(O)C2CC2)C(=O)C1` (stereo unspecified), the outcome in assay [5] was inactive.

In the case of `Cc1ccc(S(=O)(=O)C(I)I)cc1`, the figures for the concentration at half-maximal activity (AC50) in [7] and in [1] were 23.2 µM (active) and 7.18 µM (active), respectively.

As for `O=C1c2ccccc2C(=O)c2c(Cl)cccc21`, the AC50 (in general, the midpoint of the concentration-response curve, whichever way the signal moves) in assay [8] is 2.06 µM (active); in [9], 0.93 µM (active).

Regarding `CCCCCCCCCc1ccc(OCCO)cc1`, the half-maximal activity concentration (AC50) is 2.84 µM (active) in assay [7]; 4.81 µM (active) in assay [4]; 20 µM (active) in assay [10]; 25.4 µM (active) in assay [11]; 4.94 µM (active) in assay [5]; 4.92 µM (active) in [6]. Further, the compound was called inactive in assay [2] and in assay [3].

With `CC(C)(C)c1cc(CCC(=O)OCC(COC(=O)CCc2cc(C(C)(C)C)c(O)c(C(C)(C)C)c2)(COC(=O)CCc2cc(C(C)(C)C)c(O)c(C(C)(C)C)c2)COC(=O)CCc2cc(C(C)(C)C)c(O)c(C(C)(C)C)c2)cc(C(C)(C)C)c1O`, the outcome in [5] and in assay [6] was inactive.

As to `CCCCCCCCCCCCC[N+](C)(C)Cc1ccccc1`, the AC50 in [7] was 25.5 µM (active); in assay [10], 14.7 µM (active); in [11] it was 14.6 µM (active); in [12], 9.07 µM (active); in assay [13] it was 21 µM (active). The compound was called inactive in assay [2] and in assay [6].

Regarding `CC(C)(C)C(=O)C1C(=O)c2ccccc2C1=O`, the compound was called inactive in assay [2] and in [3].

In the case of `Cc1cnccn1`, in the assay with PGR (gene 5241), the outcome was inactive.

As for `Cc1cc(O)c(C(C)(C)C)cc1C(C)(C)C`, the call in [2] was inactive.

In the case of `O=C1c2c(O)ccc(Nc3ccc(CCO)cc3)c2C(=O)c2c([N+](=O)[O-])ccc(O)c21`, the AC50 in assay [7] was 9.9 µM (active); in assay [8], 13.8 µM (active); in [1], 2.38 µM (active). Besides, the compound was classed as inactive in [9].

As for `O=C(c1ccccc1)c1ccc(Cl)cc1`, in assay [1], the concentration at half-maximal activity (AC50) is 12.6 µM (active).

As to `F[Si-2](F)(F)(F)(F)F`, the outcome in assay [4], in assay [10], in assay [11] and in [5] was inactive.

On to `CCCCC(CC)COC(=O)c1ccc(N(C)C)cc1` (stereo unspecified), for which the outcome in assay [4], in [5] and in assay [6] was inactive.

As to `CC(=O)CCC(C)C`, the compound was called inactive in [9].

Take `CCN(CC)c1ccc(N=Nc2ccccc2)cc1`: the compound was called inactive with PGR (gene 5241).
